Epigenetic derep = regulators of epigenetic silencing causing reporter derepression in mouse cells; murine LDR cells, GFP reporter derepression, 30 h; Potency, µM (highest dose often 53.9 µM), hits mostly activators; actives 0.2% (n = 280,000); AID 1865; note: nearly all actives have a fitted effect of over 60% in size
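In this reporter-derepression format, murine cells bearing a silenced integrated CMV-GFP locus incubate with test compound (30 h, 37 C), then are washed and imaged; fluorescent objects of 20–120 um count as induced cells.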
KAT2A inh = blocks human GCN5L2 histone acetyltransferase; Q92830; GCN5L2 HAT assay, ThioGlo1 CoA-SH fluorescence; Potency, µM (highest dose often 58.9 µM), actives largely listed as inhibitors; actives 0.21% (n = 390,000)
Target sequence (Q92830 whole entry, looked up): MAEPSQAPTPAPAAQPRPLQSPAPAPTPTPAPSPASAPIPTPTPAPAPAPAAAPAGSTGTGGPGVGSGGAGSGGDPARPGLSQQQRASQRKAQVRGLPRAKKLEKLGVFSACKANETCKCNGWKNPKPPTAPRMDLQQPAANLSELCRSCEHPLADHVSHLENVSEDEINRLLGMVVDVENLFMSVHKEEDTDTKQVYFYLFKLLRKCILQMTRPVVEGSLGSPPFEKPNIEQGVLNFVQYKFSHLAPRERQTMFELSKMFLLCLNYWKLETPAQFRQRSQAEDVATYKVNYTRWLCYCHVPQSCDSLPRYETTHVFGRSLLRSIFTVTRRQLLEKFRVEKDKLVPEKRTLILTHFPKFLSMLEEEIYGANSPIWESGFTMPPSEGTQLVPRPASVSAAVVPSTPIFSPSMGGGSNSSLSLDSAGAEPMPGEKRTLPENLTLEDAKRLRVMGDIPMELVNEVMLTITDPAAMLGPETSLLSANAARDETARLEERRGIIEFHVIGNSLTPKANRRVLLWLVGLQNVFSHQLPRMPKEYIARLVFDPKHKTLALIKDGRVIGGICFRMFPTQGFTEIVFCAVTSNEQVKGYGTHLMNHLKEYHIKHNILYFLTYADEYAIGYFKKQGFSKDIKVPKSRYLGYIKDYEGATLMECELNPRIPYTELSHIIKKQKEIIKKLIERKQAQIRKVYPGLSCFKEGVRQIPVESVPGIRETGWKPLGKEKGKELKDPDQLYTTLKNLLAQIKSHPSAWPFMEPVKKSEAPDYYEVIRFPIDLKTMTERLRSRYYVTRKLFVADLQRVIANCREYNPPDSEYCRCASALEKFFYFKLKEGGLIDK
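Fluorescence readout, Ex340nm/Em540nm: ThioGlo1 (50uM final) reacts with free CoA thiol released as 20nM GCN5L2 acetylates H3(1-25) peptide (75uM) using acetyl-CoA (70uM). Compound and enzyme sat 15 min beforehand; 20 min room-temperature reaction.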
Sfp PPTase inh = inhibitors of Bacillus subtilis Sfp phosphopantetheinyl transferase; Q9F4F7; Biochemical Sfp PPTase activity, qHTS; Potency, µM, hits mostly inhibitors; actives 3.5% (n = 310,000); AID 1490;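 note: the enzyme is Sfp with the accession as filed and its product quenches rhodamine fluorescence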
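Step 1, compound plus 15 nM Sfp-PPTase, 15 min, room temperature. Step 2, add rhodamine-CoA (5 uM) and BHQ-2-YbbR (12.5 uM). Step 3, read 525/598 nm fluorescence at 0 and 30 min.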
NPSR antagonist = neuropeptide S receptor (human) antagonism, cAMP; AID 1461; CHO-NPSR cells, cAMP TR-FRET, antagonist mode; Potency, µM (highest dose often 38.3 µM), most hits filed as inhibitors; Q6W5P4; actives 1% (n = 220,000); note: nearly all actives have a fitted effect of over 50% in size
KDM4E inh = inhibitors of human JMJD2E histone demethylase. actives 1.6% (n = 230,000). AID 2147. B2RXH2. JMJD2E catalytic domain, FDH-coupled NADH fluorescence (FDH is formaldehyde dehydrogenase). Potency, µM (doses to about 57.1 µM), actives largely listed as inhibitors; active = well fitted inhibition curve with a large enough effect, not every such curve was filed as active; inconclusive = small, poorly fitted or top-dose-only effect, or another doubt; inactive = no such curve, though single readings can be large or run the other way; note: nearly all actives have a fitted effect of over 50% in size
IMPase Li inh = cell-permeable IMPase inhibitors with lithium potentiation. CHO-M1 cells, IP1 TR-FRET (IP-One), carbachol + lithium. Potency, µM (doses to about 59.4 µM), usual class: inhibitors. actives 0.35% (n = 210,000);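 note: IP1 builds up when IMPase is blocked and the TR-FRET signal falls; nearly all actives have a fitted effect of over 50% in size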
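IP1 accumulation measured by competitive TR-FRET in lysed CHO-M1 cells after 30 min compound exposure at 37C, with a small lithium addition to potentiate weak responses. Hill-equation AC50 from ratio and donor-channel data.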
A number is an active result; 0 = inactive; ? = inconclusive; - = not tested or not shown; [ ] = dose if it differs, or a comment. The list is not random: actives were taken first. Their share in the collection is about 3.6%. Unless noted, calls come from the whole dose curve; as a rule, active = well fitted curve in the direction sought with a large enough effect; inconclusive = small, poorly fitted or top-dose-only effect, or another doubt; inactive = no such curve, though single readings can be large; an effect the other way counts as inactive or inconclusive.

SMILES	Epigenetic derep	KAT2A inh	Sfp PPTase inh	NPSR antagonist	KDM4E inh	IMPase Li inh
Cc1nc(NC(=S)NC(=O)c2cccs2)sc1C(=O)N(C)C	0	0	50.1µM	0	0	0
CN(C)C(=S)Nc1cccc(-c2n[nH]c(=S)o2)c1	0	0	0	0	?	?
CNC(=S)N(Cc1ccco1)Cc1cc2cc(OC)ccc2[nH]c1=O	0	0	0	0	0	0
COC(=O)c1cccc(Cn2c(Cl)c(/C=N/Nc3ccccc3C)sc2=O)c1	?	0	56µM	0	?	0
COc1ccccc1C(C[N+](=O)[O-])c1c(N)n(C)c(=O)n(C)c1=O (centres undefined)	0	0	0	10µM	0	-
Cn1cc(/C=C2\SC(=O)NC2=S)c2ccccc21	0	0	32µM	0	0	0
O=C(Cn1nc(Cc2cccnc2)c2ccccc2c1=O)Nc1cccc(C(F)(F)F)c1	0	0	-	-	-	-
Cc1ccc2cc(C#N)c(NCCCNC(=O)C3CCCO3)nc2c1 (centres undefined)	0	0	79.4µM	0	?	0
Cc1[nH]c(C(=O)O)c(C#N)c1C(=O)c1ccccc1	-	0	0	-	-	-
Cc1nc(N(C)C)c2sc(=S)n(C)c2n1	0	0	0	0	0	0
CC1(C)OC[C@@H]2O[C@@]3(C(=O)O)OC(C)(C)O[C@@H]3[C@@H]2O1	-	0	0	-	-	-
COc1cccc(/C=N/NC(=O)CNC(=O)CCc2ccccc2)c1O	0	0	0	0	4µM	-
CC(/C=N/NC(=S)Nc1cccc(S(=O)(=O)N(C)C)c1)c1ccccc1 (centres undefined)	0	0	89µM	0	0	0
Clc1ccccc1-c1nn2c(Cn3cnc4ccccc43)nnc2s1	0	0	44.7µM	0	0	0
COc1cc(OC)cc(-c2nnc3n2N=C(c2ccccc2OC)CS3)c1	-	-	0	-	-	-
O=C(NCCN1CCOCC1)NC1(C(F)(F)F)Oc2ccc(Cl)cc2O1 (centres undefined)	0	0	0	0	3.2µM	0
COc1cccc(-c2nc(NCC3CCCO3)c3ccccc3n2)c1O (centres undefined)	0	0	0	?	0	14µM
CCCCC(CC)CNCC(CC)CCCC (centres undefined)	-	-	-	-	-	0
Cc1ccc2nc(NC(=S)NC(=O)c3cccs3)sc2c1	0	0	0	0	0	?
CN(C)CCNC(=O)c1ccc(Cn2c(=O)c3cccn3c3cccnc32)cc1	0	0	-	-	-	-
COc1ccccc1Nc1nc(NCCO)c2ccccc2n1	0	0	0	0	0	0
CN(C)/N=C/c1c(O)ccc2ccccc12	0	0	0	0	0	0
COc1cc2ccc(=O)oc2c(OC)c1OC	0	0	0	-	?	0
O=C(CN1CCN(C2CCCCC2)CC1)NCCC1=CCCCC1	0	0	79µM	0	?	0
O=C(CNc1ccccc1)c1ccc([N+](=O)[O-])cc1	0	0	50µM	0	0	0
SMILES	Epigenetic derep	KAT2A inh	Sfp PPTase inh	NPSR antagonist	KDM4E inh	IMPase Li inh
N#Cc1c(N2CCCC(O)C2)nc(N)c2c(N)nc3c(c12)CC(=O)N3C12CC3CC(CC(C3)C1)C2 (centres undefined)	0	0	?	?	?	0
COC(=O)c1c(-c2cccs2)csc1NC(=O)COc1ccc(C(C)(C)C)cc1	0	0	-	-	-	-
COC(=O)c1ccc(C2/C(=C(/O)c3ccc(OC)cc3)C(=O)C(=O)N2c2cc(C)on2)cc1 (centres undefined)	0	0	0	0[7.67 µM]	0	10µM
Nc1nnc(CC(=O)N/N=C/c2cccc([N+](=O)[O-])c2)s1	0	0	50µM	0	0	0
Cc1nc2cc(CO)ccc2s1	0	0	0	0	0	0
CCOC(=O)c1c(N)sc2c1CCS(=O)(=O)C2	0	0	56µM	0	0	0
CC(=O)c1ccc(-c2c(C3C4C=CCCC4(C)C(=O)N3Cc3ccccc3)ccc3ccccc23)cc1 (centres undefined)	-	-	0	-	-	-
O=C(Cc1ccccc1)NNc1ccc2ccccc2c1	0	0	0	0	25.1µM	0
CCOC(=O)c1c(NC(=O)/C=C/C(=O)O)sc(C)c1-c1ccc(F)cc1	0	0	50.1µM	?	0	0
O=C(CSc1ccc(-c2ccccn2)nn1)c1ccc([N+](=O)[O-])cc1	0	0	31.6µM	0	0	0
C=C(C(=O)c1ccccc1)C(C)C(=C)C(=O)c1ccccc1	0	0	0	10µM	0	0
COc1cc(C(=S)N2CCCC2)ccc1O	0	0	?	0	0	0
Cc1cn([C@H]2C[C@@H](N=[N+]=[N-])[C@@H](CO)O2)c(=O)[nH]c1=O	0	-	-	0	0	0
Cc1ccc2c(c1)C(=O)[C@@]1(O)CCN(c3ccccc3)C1=N2	0	0	0	-	0	0
CC1(C)N=C(N)N=C(N)N1c1cccc(OCc2cccc([N+](=O)[O-])c2)c1	-	-	-	-	-	0
CCOc1ccc(C2NC(=O)C(C#N)=C(S)N2c2cccc(C)c2)cc1OC (centres undefined)	0	0	?	0	0	0
O=C(Nc1ccc2nn(-c3ccccc3)nc2c1)c1ccc2c(c1)OCCO2	0	0	0	0	?	0
O=C(CCN1C(=O)/C(=C/c2ccco2)SC1=S)Nc1ccc(C(=O)O)c(O)c1	-	0	56.2µM	-	-	-
CCOCCO	-	-	-	-	-	0
O=C(c1ccc(Br)o1)N1N=C(c2ccc(Cl)cc2)CC1c1ccco1 (centres undefined)	-	0	40µM	-	-	-
CNc1nc(N)c(C(=O)Nc2cc(C)on2)s1	0	0	50µM	0	0	0
O=C(NCCCN1CCN(c2ccccc2)CC1)c1nnc(Cc2ccc(F)cc2)o1	0	0	-	-	-	-
CC(=O)N=c1sc2nc3ccccc3nc2n1N(C(C)=O)C(C)=O	0	0	45µM	13µM	?	13µM
CC#CCN1c2ccccc2[C@]23C[C@@H](C(=O)OC)N(S(=O)(=O)c4ccc(Br)cc4)C2=NC(C(=O)OC)=C(C(=O)OC)[C@H]13	-	-	0	-	0[11.4 µM]	0
Cc1ccc2[nH]c(=O)c(C(c3nnnn3CCc3ccccc3)N3CCOCC3)cc2c1 (centres undefined)	0	0	0	0	?	0
SMILES	Epigenetic derep	KAT2A inh	Sfp PPTase inh	NPSR antagonist	KDM4E inh	IMPase Li inh
CC1=NN(c2ccc(Cl)cc2)C(=O)C1C(c1cccc(O)c1)c1c(C)[nH]n(-c2ccc(Cl)cc2)c1=O (centres undefined)	0	0	0	0	3.2µM	0
C/C=C/C=C\C(=O)Nc1cccc(C2=NOC3(C2)C[C@@H](C(N)=O)N(C(=O)/C(C)=C/C)C3)c1 (some centres undefined)	0	0	25µM	0	0	-
COc1ccc(Cl)cc1NC(=S)NCCN1CCOCC1	0	0	0	0	?	0
COCCN(CCOC)Cc1c(O)ccc2c1O/C(=C\c1ccc(C)o1)C2=O	-	0	2.8µM	-	-	-
C=C(C)CN(CC)c1nc(N)c2c(N)nc3c(c2c1C#N)CC(=O)N3C12CC3CC(CC(C3)C1)C2	0	0	0	5µM	0	0
Cc1cc2ncn(-c3ncccc3[N+](=O)[O-])c2cc1C	-	0	40µM	-	-	-
CCN1C/C(=C\c2cccc(C)c2)c2nc3ccccc3c(C(=O)O)c2C1	0	0	79µM	0	?	0
COC(=O)N/N=C/c1sc(N2CCCCC2)nc1-c1cccs1	0	0	22.4µM	0	0	0
